{
  "source": "PubChem BioAssay AID1910",
  "about": "(Broad Institute, 2009)",
  "note": "Out of some 300,000 compounds screened, about 950 (0.32%) were called active.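 The calls were made as follows: active = mean activation of at least 10% of the iron chelator positive control signal, with at least half of replicates also reaching 10%; inconclusive = mean and replicate majority disagree about reaching 10%; inactive = mean and most replicates under 10%.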 Shown is part of a subset that was picked to be rich in actives.",
  "data": [
    {"test": "HIF pathway transcriptional activators, primary screen, cell-based, U2OS HRE-luciferase, luminescence (AID 1910)", "details": "U2OS HRE-luciferase reporter, active compounds read high, screened at 7.5 µM (by protocol), normalized: DMSO 0%, desferrioxamine 100%", "values": [
      {"smiles": "O=C(CCNC(=O)c1ccc(Br)cc1)NCCCc1ccccc1", "activation": "0.558% (inactive)"},
      {"smiles": "Cc1ccc(SCC(=O)Nc2nncs2)cc1", "activation": "-0.275% (inactive)"},
      {"smiles": "Cc1ccccc1C(=O)N1CCC(C(=O)Oc2ccc(C#N)cc2)CC1", "activation": "-0.988% (inactive)"},
      {"smiles": "Cc1ccc(S(=O)(=O)N2CCN(C(=O)c3ccccc3-c3nc4ccccc4s3)CC2)c(C)c1", "activation": "-37.1% (inactive)"},
      {"smiles": "Nc1ccc(C(=O)Nc2ccccc2N)cc1", "activation": "23.2% (active)"},
      {"smiles": "O=C(COc1coc(CN2CCN(c3ccccc3)CC2)cc1=O)N1CCc2ccccc21", "activation": "0.142% (inactive)"},
      {"smiles": "CCc1nnc(NS(=O)(=O)c2ccc(NC(=O)c3cccc(OC(F)(F)C(F)F)c3)cc2)s1", "activation": "-0.386% (inactive)"},
      {"smiles": "NS(=O)(=O)c1cc(C(=O)OCC(=O)NNC(=O)c2ccccc2)ccc1Cl", "activation": "0.0895% (inactive)"},
      {"smiles": "COc1ccccc1CCNC(=O)C(=O)NCCC1CCCCN1S(=O)(=O)c1cccs1", "note": "(configuration not stated)", "activation": "0.0341% (inactive)"},
      {"smiles": "O=C(CCCCO)c1ccc(O)c(Cl)c1", "activation": "-0.731% (inactive)"},
      {"smiles": "CC(=O)NCCC(=O)Nc1cc(S(=O)(=O)N2CCOCC2)ccc1N1CCOCC1", "activation": "158% (active)"},
      {"smiles": "O=C(N[C@@H](Cc1ccccc1)C(=O)OCc1ccccc1)c1nc[nH]c1C(=O)NC1CCNCC1", "activation": "1.06% (inactive)"},
      {"smiles": "CC1(C)CC(=O)C(C=NCCN2CCN(C(=S)Nc3cccc(Cl)c3)CC2)=C(O)C1", "activation": "233% (active)"},
      {"smiles": "COc1ccc(NC(=O)CCCC(=O)c2ccccc2)cc1", "activation": "0.37% (inactive)"},
      {"smiles": "O=C(NCc1ccc2c(c1)OCO2)c1c(O)nc2sccn2c1=O", "activation": "-0.288% (inactive)"},
      {"smiles": "COc1ccc(Cl)cc1NC(=O)CN(C)C(=O)c1cc(-c2cccs2)nn1-c1ccccc1", "activation": "1.06% (inactive)"},
      {"smiles": "CCN1CCN(C(c2cccnc2)c2cc(Cl)c3cccnc3c2O)CC1", "note": "(configuration not stated)", "activation": "1.75% (inactive)"},
      {"smiles": "Cc1ccc(OCC(=O)NC(C)c2ccccc2)c([N+](=O)[O-])n1", "note": "(configuration not stated)", "activation": "-1.24% (inactive)"},
      {"smiles": "CCN(CC(=O)Nc1cc(Cl)ccc1C)C(=O)Cn1c(=O)cnc2ccccc21", "activation": "-0.594% (inactive)"},
      {"smiles": "CCCCn1c(N)c(N(CC(C)C)C(=O)C2CSC3(C)CCC(=O)N23)c(=O)[nH]c1=O", "note": "(configuration not stated)", "activation": "0.199% (inactive)"},
      {"smiles": "COc1ccc(-c2cc(C(F)(F)F)nc(S(C)(=O)=O)n2)cc1OC", "activation": "18.9% (active)"},
      {"smiles": "C1CC1Cc1noc(CN2CCN(CC3CC3)CC2)n1", "activation": "75.3% (active)"},
      {"smiles": "Cc1ccc(NC(=O)NC(=O)CSc2nnc(-c3ccc(OC(F)F)cc3)n2N)c(C)c1", "activation": "2.08% (inactive)"},
      {"smiles": "CCCNC(=S)N1CCCC(c2nc3ccccc3[nH]2)C1", "note": "(configuration not stated)", "activation": "99.5% (active)"},
      {"smiles": "Cc1cccc(NC(=S)N2CCCC(c3nc4ccccc4[nH]3)C2)c1", "note": "(configuration not stated)", "activation": "0.822% (inactive)"},
      {"smiles": "CN(Cc1cnccn1)C(=O)c1cc(COc2cccc(C(F)(F)F)c2)on1", "activation": "-2.19% (inactive)"},
      {"smiles": "COc1ccc(O)c(/C=N/N=C/c2cccc([N+](=O)[O-])c2)c1", "activation": "-2.34% (inactive)"}
    ]}
  ]
}
